Results on 56 compounds are retold here after PubChem BioAssay AID770 (SRMLSC, 2007).

The experiment can be described thus: HT29 colon tumor cell growth inhibition, primary screen, imaging, high content imaging, 24 h, CellTiter-Glo (AID 770).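 On condensed nuclei: share of cells whose nuclear area falls below control median minus 1.5 SD.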 The conditions noted are these: HT29 cell number by imaging, at 10 µM, stronger effect = higher value; for condensed nuclei: measured here: percent cells with condensed nuclei.
Setting [1] is: measured here: ATP CellTiter-Glo viability.

SMILES strings stand for the structures. The whole screen tested about 3,300 compounds, of which fewer than 10 were called active.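 How the source made its calls: active means growth inhibition above 90% in viable cell count at a single dose; inactive means growth inhibition below 90%.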 These entries were drawn from the full list.

In the case of `CCOc1ccc(-n2c(SCc3ccc(C#N)cc3)nnc2-c2cccnc2)cc1`, the growth inhibition is 17.1% (inactive) and the condensed nuclei came out at 4.78%. The growth inhibition under setting [1] is -9.28%.
For `CN(CCOC(=O)c1cccc(Br)c1)C(C)(C)C`, the growth inhibition is 6.82% (inactive) and the condensed nuclei turned out to be 2.48%. Besides, the growth inhibition under setting [1] was 3.02%.
As for `CCCOc1ccc(Cc2nn[nH]n2)cc1`, the growth inhibition is 36.3% (inactive) and the condensed nuclei was found to be 4.59%. Further, the growth inhibition under setting [1] is 4.03%.
For `OCCN1CCN(CCCN2c3ccccc3Sc3ccc(C(F)(F)F)cc32)CC1` the same measures were 89% (inactive), 12.9% and 59.7%.
For `CCCOc1ccc(/C(O)=C2/C(=O)C(=O)N(CCN(C)C)C2c2ccncc2)cc1` (stereo not drawn) the same measures were -14% (inactive), 5.23% and -1.78%.
For `CCCCSc1nnc(-c2ccc(NC(C)=O)cc2)n1C` the same measures were 14.5% (inactive), 2.33% and 6.32%.
Regarding `COc1ccc(C2C(C(C)=O)=C(O)C(=O)N2c2nccs2)cc1OC` (stereo not drawn), the growth inhibition is 6.29% (inactive) and the condensed nuclei stood at 3.31%. The growth inhibition under setting [1] was -2.95%.
For `CCOC(=O)CC1=NC(=O)CS1` the same measures were 7.12% (inactive), 1.37% and 1.44%.
Turning to `CCOc1ccc2c(C)nc(NC3=NC(C)(C)C=C(C)N3)nc2c1`, the growth inhibition is 18.5% (inactive) and the condensed nuclei was found to be 3.47%. Under setting [1], the growth inhibition was 16.6%.
For `COc1ccc(-n2ccc(=O)c3c2CCCC3=O)cc1` the same measures were -18.6% (inactive), 3.07% and 1.93%.
As to `CC(=Nc1ccc(C)c(C)c1)C1=C(O)CCC1=O`, the growth inhibition was 6.59% (inactive) and the condensed nuclei is 3.62%. Besides, the growth inhibition under setting [1] is -5.94%.
For the compound `CCOC(=O)C(NC=O)(NC(C)(C)C)C(=O)OCC`, the growth inhibition was -28.5% (inactive) and the condensed nuclei is 2.61%. Further, the growth inhibition under setting [1] came out at -6.54%.
Taken in the same sequence, the figures for `O=C1NCC(COCC2CC=CCC2)O1` (stereo not drawn) were 12.9% (inactive), 2.4% and -2.87%.
For `O=C1CC(c2ccccc2)NC(=O)N1` (stereo not drawn) the same measures were -5.61% (inactive), 3.08% and 1.46%.
For `CC1(C)Cc2c(sc3c2C2=NCCN2C=N3)CS1` the same measures were 8.06% (inactive), 5.47% and 0.86%.
Turning to `COc1cc(C2C(C(=O)c3ccc(C)o3)=C(O)C(=O)N2c2cc(C)on2)cc(OC)c1OC` (stereo not drawn), the growth inhibition is -22% (inactive) and the condensed nuclei came out at 3.21%. Also, the growth inhibition under setting [1] was -13.1%.
For `CCn1c(-c2ccco2)n[nH]c1=S` the same measures were 2.65% (inactive), 3.02% and -3.63%.
For `Cc1c(C)c2cc(Cl)c(O)c(CN3CCCC(C)C3)c2oc1=O` (stereo not drawn) the same measures were 25.4% (inactive), 3.35% and -6.25%.
Turning to `CCOC(=O)c1ccc(-n2c(=O)[nH]c3ccccc3c2=O)cc1`, the growth inhibition is -28.4% (inactive) and the condensed nuclei stood at 4.94%. Besides, the growth inhibition under setting [1] was -4.1%.
Taken in the same sequence, the figures for `O=C(C1=C(O)C(=O)N(CCCN2CCOCC2)C1c1ccccn1)c1cc2ccccc2o1` (stereo not drawn) were -11.4% (inactive), 2.31% and -7.9%.
For `CC1(C)CC(N(Cc2ccco2)C(=O)Cc2ccccc2)CCO1` (stereo not drawn), the growth inhibition is 12.6% (inactive) and the condensed nuclei was determined as 2.03%. Further, under setting [1], the growth inhibition was 0.11%.
Taken in the same sequence, the figures for `CCOC(=O)NC(O)C(=O)c1cccs1` (stereo not drawn) were -55.2% (inactive), 1.51% and -7.3%.
With `CCOC(=O)C1=C(C)NC(SCC(=O)Nc2nc(C)cs2)=C(C#N)C1c1cccs1` (stereo not drawn), the growth inhibition was 7.8% (inactive) and the condensed nuclei came out at 5.36%. For the same compound, the growth inhibition under setting [1] was found to be 22.8%.
On to `Cc1c(/C(O)=C2\C(=O)C(=O)N(CCN(C)C)C2c2cccnc2)cnn1-c1ccccc1` (stereo not drawn), for which the growth inhibition is 65.4% (inactive) and the condensed nuclei stood at 7.5%. Besides, the growth inhibition under setting [1] was 24.8%.
For `O=C(NCCOCCOCCNC(=O)c1cccnc1)c1cccnc1` the same measures were -50.5% (inactive), 2.66% and -16.6%.
For `COc1ccc(S(=O)(=O)N2CCC(N3CCCCC3)CC2)cc1` the same measures were -21.4% (inactive), 2.89% and 3.08%.
`COc1ccc(OC)c(NC(=O)CSc2nnc(-c3ccco3)n2-c2ccc(C(=O)O)cc2)c1`: the growth inhibition is 5.68% (inactive) and the condensed nuclei was 4.63%. The growth inhibition under setting [1] was -8.2%.
For `COc1ccc(C2CC(=O)C(C=NCCN3CCOCC3)=C(O)C2)cc1` (stereo not drawn) the same measures were 30% (inactive), 0.91% and -14.6%.
Taken in the same sequence, the figures for `Cc1ccc(-c2nnc(OCCN3CCOCC3)c3ccccc23)cc1` were 30.1% (inactive), 3.64% and 10.1%.
For `CCOP(=O)(c1ccccc1)C1(C#N)CCCC1` (stereo not drawn) the same measures were -30.7% (inactive), 4.43% and -12.2%.
As to `N#CCSc1nc2c(cc1C#N)CCCCCC2`, the growth inhibition is 27.6% (inactive) and the condensed nuclei turned out to be 3.85%. For the same compound, the growth inhibition under setting [1] worked out at 16.5%.
As to `C1CCC(C(CC2CCCCN2)C2CCCCC2)CC1` (stereo not drawn), the growth inhibition was 99.3% (active) and the condensed nuclei was found to be 30.1%. Moreover, the growth inhibition under setting [1] amounted to 97.5%.
For `COc1ccc(C(=O)OC(C)CN2CCN(C)CC2)cc1OC` (stereo not drawn) the same measures were 28.2% (inactive), 5.84% and 1.58%.
Consider `COc1ccc(N2CCN(c3oc(COc4ccc(Cl)cc4)nc3C#N)CC2)cc1`, for which the growth inhibition was 22.4% (inactive) and the condensed nuclei was 2.73%. Also, the growth inhibition under setting [1] is 12.5%.
Taken in the same sequence, the figures for `Cc1ccc(S(=O)(=O)NC(=O)Nc2ncc3c(n2)CC(c2ccco2)CC3=O)cc1` (stereo not drawn) were -27% (inactive), 2.73% and 0.34%.
Consider `COc1ccc2c(c1OC)C(=O)N1c3ccccc3SC21` (stereo not drawn), for which the growth inhibition is -18.9% (inactive) and the condensed nuclei was determined as 2.15%. For the same compound, the growth inhibition under setting [1] was found to be -15.6%.
In the case of `Cc1cc(C)nc(NC2=NCC(=O)N2c2ccccc2)n1`, the growth inhibition was -50.8% (inactive) and the condensed nuclei came to 3.13%. Moreover, under setting [1], the growth inhibition is -10.6%.
With `CCCc1nc2n[nH]c(N)c2c2c1CCCC2`, the growth inhibition is 3.73% (inactive) and the condensed nuclei stood at 3.31%. Moreover, under setting [1], the growth inhibition is 6.01%.
For `CCSc1nnc(NC(=O)C(CC)(C(F)(F)F)C(F)(F)F)s1`, the growth inhibition is 3.79% (inactive) and the condensed nuclei stood at 3.03%. The growth inhibition under setting [1] is -3.56%.
Taken in the same sequence, the figures for `Cc1cc(=O)oc(C)c1C(=O)Nc1cccc2nonc12` were 38% (inactive), 3.32% and 7.72%.
Taken in the same sequence, the figures for `Cn1c(O)c(C=Nc2ccc(Cc3ccncc3)cc2)c(=O)n(C)c1=O` were 13.2% (inactive), 1.24% and -6.92%.
With `Cc1cc(C)n(Cc2cc(C)c(Cn3nc(C)cc3C)cc2C)n1`, the growth inhibition is -26.1% (inactive) and the condensed nuclei was found to be 2.58%. For the same compound, the growth inhibition under setting [1] was determined as -2.81%.
Taken in the same sequence, the figures for `C/C(=N\O)C(=O)NCCCNCCCN(C)C` were 28.6% (inactive), 4.53% and 10.3%.
For `CCc1cc(=O)oc2cc(C)c(CN3CCCC3)c(O)c12` the same measures were 22.4% (inactive), 4.19% and 0.04%.
Taken in the same sequence, the figures for `CC(NC(=O)CSc1nnc(COc2ccccc2)o1)c1ccccc1` (stereo not drawn) were 2.08% (inactive), 4.42% and -10.8%.
`CCN(CC)C(=O)COn1c(SCC(=O)N(CC)CC)nc2ccccc2c1=O`: the growth inhibition is 28.8% (inactive) and the condensed nuclei was determined as 5.68%. Further, the growth inhibition under setting [1] is -9.22%.
Taken in the same sequence, the figures for `CC(C)c1cc(NCCCN2CCOCC2)n2c(nc3ccccc32)c1C#N` were -4.17% (inactive), 5.23% and -7.5%.
For `CC1CCN(c2[nH]c(=S)c(C#N)c3c2CCCC3)CC1`, the growth inhibition is 2.28% (inactive) and the condensed nuclei was found to be 1.9%. Also, under setting [1], the growth inhibition was found to be -10.9%.
For `COC(=O)C(NC(C)=O)(Nc1ccccc1)C(=O)OC` the same measures were -24.8% (inactive), 3.37% and -9.05%.
As for `OCCN1CCN(CCCN2c3ccccc3Sc3ccc(Cl)cc32)CC1`, the growth inhibition is 95.8% (active) and the condensed nuclei was determined as 11.7%. In addition, the growth inhibition under setting [1] was 77.7%.
As to `Nc1nnnn1CC(=O)OCc1cccc(Br)c1`, the growth inhibition was -17.1% (inactive) and the condensed nuclei is 1.92%. The growth inhibition under setting [1] is -5.1%.
For `Cc1cccc(C)c1NC(=O)CSCC(=O)c1ccc(O)c(O)c1`, the growth inhibition is 24.8% (inactive) and the condensed nuclei came to 7.02%. The growth inhibition under setting [1] was -2.15%.
Take `COC(=O)c1n[nH]c2ccccc12`: the growth inhibition was 52.2% (inactive) and the condensed nuclei was determined as 5%. Further, the growth inhibition under setting [1] was determined as 8.18%.
For `CC1CCc2cc(F)cc3c(O)c(C(=O)NCC4CCCO4)c(=O)n1c23` (stereo not drawn) the same measures were 12.1% (inactive), 2.11% and 11.9%.
For `CC(C)Cc1nc(N2CCN(C(=O)Cc3ccccc3)CC2)c(C#N)c2c1COC(C)(C)C2` the same measures were -45.4% (inactive), 0.93% and -6.01%.
Taken in the same sequence, the figures for `CCOC(=O)/C=c1\s/c(=C(\C#N)C(=O)OCC)n(-c2ccccc2)c1=O` were -8.81% (inactive), 2.51% and -10.2%.
